Only some compounds are listed: those with a hit (about 2.4% of all), similar ones and a draw of the others.
D2 PAM-1 – positively modulates the human D2 dopamine receptor allosterically. P14416. HEK293 T-REx D2, calcium flux, EC20 dopamine potentiation. potentiation, % at 10 µM. hit rate 0.34% among 340,000;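 active means potentiation over 3 SD above the plate norm, cut at about 30% in these data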; further: 0% is about no effect
Target sequence (P14416 whole entry, looked up): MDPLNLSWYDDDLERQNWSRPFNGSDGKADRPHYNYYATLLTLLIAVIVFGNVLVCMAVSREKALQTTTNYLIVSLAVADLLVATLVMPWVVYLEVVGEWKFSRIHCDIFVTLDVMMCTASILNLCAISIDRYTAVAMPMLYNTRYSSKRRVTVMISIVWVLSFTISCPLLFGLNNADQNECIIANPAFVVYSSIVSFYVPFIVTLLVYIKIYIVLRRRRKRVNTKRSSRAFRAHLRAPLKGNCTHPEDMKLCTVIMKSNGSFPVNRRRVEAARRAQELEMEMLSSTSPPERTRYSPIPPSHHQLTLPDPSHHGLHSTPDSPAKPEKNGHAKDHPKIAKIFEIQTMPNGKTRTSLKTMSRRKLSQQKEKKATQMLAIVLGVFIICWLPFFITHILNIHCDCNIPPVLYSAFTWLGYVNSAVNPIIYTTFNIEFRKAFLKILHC
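Calcium flux readout, no-wash dye, 1 read/s. Inducible HEK293 Trex D2 line, overnight 30 C. Compound alone 180 s (agonist flags), then EC20 dopamine, another 180 s to score potentiation.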
D2 antagonist – D2 dopamine receptor (human) antagonism; AID 485344; inhibition, % at 10 µM; HEK293 TREx D2 cells, calcium flux, dopamine EC80; hit rate 2% among 340,000; P14416; in the data active means inhibition above about 30%; inactive means below that, where a call was filed; further: 0% is about no effect
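Compounds are added to dye-loaded, induced HEK293 T-REx cells coupled to calcium release via D2; after a 3 min kinetic read an EC80 dopamine stimulus is given and fluorescence is recorded for 3 more min.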
D2 PAM-2 – human D2 receptor positive allosteric modulation; P14416; DiscoveRx D2 beta-arrestin cells, luminescence, 90 min; 100% = 57 uM dopamine signal; potentiation, % (no concentration beside the values); hit rate 0.23% among 360,000; AID 624464; in the data active means potentiation above about 50%; inconclusive means mostly about 30% to 49%
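PathHunter beta-arrestin assay in DiscoveRx D2 cells. Compounds were added with an EC20 of dopamine (50 nM final) for 90 min at 37 deg C. Luminescence was read 1 h after detection reagent, with 57 uM dopamine as the EC100 control.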
D2 ag-1 – D2 dopamine receptor (human) agonism | HEK293 T-REx D2 cells, calcium flux agonist mode | activation, % at 2 µM | AID 485358 | hit rate 0.53% among 340,000;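 active means activation over 3 SD above normal in the single-dose calcium agonist read, cut at about 30% in these data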; further: 0% is about no effect
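HEK293 Trex D2 cells, tetracycline-induced, o/n 30 C 5% CO2; no-wash Ca dye, RT 30–90 min; 10-cycle baseline, 23 nl cpd added, kinetic Ca read 180 s; agonist hits = positive Ca response.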
D2 ag-2 – activates the human D2 dopamine receptor | activation, % (no concentration beside the values) | AID 624465 | hit rate 0.084% among 360,000 | DiscoveRx PathHunter D2 beta-arrestin, luminescence, 90 min; 100% = 57 uM dopamine signal | P14416; in the data active means activation above about 40%; inconclusive means between about 15% and that limit
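DiscoveRx PathHunter D2 beta-arrestin cells (2,100/well) attached overnight, then compound-stimulated 90 min at 37 C in HBSS/10 mM HEPES/0.1% Tween-20 buffer; beta-galactosidase complementation read by luminescence after 1 h at ambient temperature. Dopamine 57 uM final (EC100) as control.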
* hit, by the source's call; u = inconclusive; x = no result shown; ! = a repeat was not active.

SMILES	D2 PAM-1	D2 antagonist	D2 PAM-2	D2 ag-1	D2 ag-2
O=C(NCc1cccs1)C1CCCN1C(=O)Nc1ccccc1 (configuration not stated)	-9	5	-14	1	0
Cc1ccccc1NCC(=O)N/N=C/c1c(C)c(C(=O)c2ccc(Cl)cc2)n2ccccc12	-3	32*	-16	2	-1
COc1cc(-c2cc(NC=O)c3ncc(-c4cccc(C(F)(F)F)c4)n3c2)cc(OC)c1OC	x	x	-6	x	-5
N/C(Cc1ccc([N+](=O)[O-])cc1)=N\OC(=O)c1ccc(Br)cc1	-10	12	171*	-1	u
CCCc1nc2nc(C)c(NS(=O)(=O)c3ccc(CC(C)C)cc3)c(=O)n2[nH]1	32*!	3	2	-2	6
C1=CC2c3ccccc3NC(c3ccncc3)C2C1 (configuration not stated)	3	-16	70*	1	14
O=C(CN1C(=O)NC2(CCCC2)C1=O)OCCOc1ccc(Cl)cc1Cl	3	0	2	0	-4
CCOC(=O)N1CCN(CCC(=O)Nc2ccc(OC)cc2)CC1	-1	-18	-7	1	-3
CS(=O)(=O)Nc1cccc(C2=NN(S(=O)(=O)c3ccc(F)cc3)C(c3cccs3)C2)c1 (configuration not stated)	-8	31*	-8	4	-4
CCCCNC(=O)C1CCN(S(=O)(=O)c2c(C)noc2/C=C\c2ccc(OC)cc2)CC1	-18	40*	-5	-1	-4
Cc1cc(C(=O)COC(=O)c2ccc(N)cc2)c(C)n1-c1c(C)n(C)n(-c2ccccc2)c1=O	9	13	-1	2	-2
CCN(CC)CCOC(=O)c1ccc(NC(=O)CCCN2C(=O)/C(=C\c3cccs3)SC2=S)cc1	-27	68*	-56	1	-4
O=S(=O)(Nc1ccc(-c2ccc(N3CCCC3)nn2)cc1)c1ccc(OC(F)(F)F)cc1	-6	x	x	1	x
Cc1ccc(CNC(=O)C2CCN(S(=O)(=O)Cc3ccccc3)CC2)cc1	6	x	x	1	x
O=C(CSc1nnc(NC(=O)c2ccccc2F)s1)Nc1ccccc1F	-9	36*	5	0	0
Cn1c(C(=O)Nc2ccc3c(c2)OCO3)cc2c(=O)n(C)c3ccccc3c21	31*	15	-1	-1	-1
CCCN1C(=O)/C(=C/c2ccc(N3CCOCC3)cc2)NC1=S	x	1	-13	24	-5
COCCNCCCCOc1ccccc1-c1ccccc1	-34	92*	-36	1	-5
COc1cccc(C(=O)O/N=C(\N)c2ccncc2)c1	-3	12	59*	0	9
CC1(C)Oc2ccc3ccc(=O)oc3c2C(N2CCCCC2)C1O (configuration not stated)	-7	-10	-2	-1	-3
COc1ccc2ccccc2c1/C=N\NC(=O)c1ccc(C)s1	-20	40*	-37	0	-3
O=C1c2ccccc2NC(c2cccs2)N1NS(=O)(=O)c1ccccc1 (configuration not stated)	3	7	-1	0	-2
CC1=C(C(=O)OCc2ccc3c(c2)OCO3)C(c2ccccc2)NC(=O)N1 (configuration not stated)	6	45*	53*	1	u
CCOC(=O)c1ccc(NC(=O)CN2C(=O)NC3(CCCCCCC3)C2=O)cc1	14	38*	1	0	2
O=C(Nc1ccccn1)c1ccc2c(c1)S(=O)(=O)c1ccccc1C2=O	13	-8	-1	2	1
SMILES	D2 PAM-1	D2 antagonist	D2 PAM-2	D2 ag-1	D2 ag-2
CC(=O)Nc1ccc(C)cc1-c1nc2ccccc2n(CC(=O)c2ccc(Cl)cc2)c1=O	-7	x	x	1	x
Cc1cc(C)cc(OCc2cc(=O)n3c(-c4ccccc4)csc3n2)c1	1	x	x	1	x
COCCN(C(=O)CNC(=O)c1ccco1)C(C(=O)NC1CCCC1)c1ccccc1F (configuration not stated)	12	-16	-2	1	2
CC(C)C[C@H]1CNC(=O)C(=O)N1CC1CCN(CCc2ccc(-c3ccccc3)cc2)CC1	x	x	-15	x	-1
CCn1nnnc1NCc1ccc(Cl)cc1	14	47*	-6	1	0
CCCN(Cc1cccs1)C(=O)Nc1cc(C)ccc1OC	15	x	x	-1	x
O=C(CCN1CCc2ccccc2C1)Nc1cccc(F)c1	x	60*	-27	3	-4
COc1ccc(-c2c(C)nn3c(N4CCN(Cc5ccccc5)CC4)cc(C)nc23)cc1OC	31*	26	-1	0	-5
NC(=O)c1nsc(C(=O)N(c2ccccc2)C(C(=O)NCc2ccc(F)cc2)c2ccco2)c1N (configuration not stated)	x	x	2	x	4
COC(=O)CSc1nnc(-c2ccc(S(=O)(=O)NCc3ccccc3Cl)cc2)o1	10	33*	29	0	3
CC(=O)N1CCCc2cc(S(=O)(=O)NC(C(=O)NCc3ccc(C)cc3)C(C)C)ccc21 (configuration not stated)	46*	-4	-8	1	-3
Cn1cc(C(=O)NC2CCCCCC2)c(=O)c2cc(S(=O)(=O)N3CCCC3)ccc21	-1	3	-14	3	-5
CN(C)S(=O)(=O)c1cccc(C(=O)Nc2ccc(Cl)cn2)c1	8	37*	-5	0	-1
Cc1ccc2c(CNCc3cccs3)c(C(=O)O)n(Cc3ccc(F)cc3)c2c1	0	x	x	x	x
CCCCOc1ccccc1Cn1c(=O)oc2ccc(C)cc21	7	31*	-4	1	1
O=C1c2ccccc2-c2onc3ccc(N4CCCC4)c1c23	-18	13	-1	19	4
COc1ccc(N2C(=O)CSC23CCCCC3)cc1	11	33*	-2	0	-1
COc1ccccc1CNC(=O)CCCn1c(=O)c2ccccc2n(Cc2ccccc2F)c1=O	22	x	x	3	x
CCN(CC)CCNC(=O)CSc1nc2nc(C)c(Cc3ccccc3)c(C)n2n1	-6	x	x	0	x
COc1cccc(NC(=S)N(CCCN2CCC(C)CC2)Cc2cccs2)c1	-35	59*	-17	2	-3
CCOC(=O)C(=NCCCN(C)C)NNc1cc(C(F)(F)F)ccc1Cl	-14	35*	-6	-1	0

Assay outcomes from PubChem.
